The values below come from PubChem BioAssay (Tox21).

The target in experiment [1] is Gonadotropin-releasing hormone receptor (Homo sapiens) (UniProt P30968). Nature of the experiment: Human gonadotropin-releasing hormone receptor (GnRHR) small molecule agonists, calcium flux assay in GnRHR-HEK293 cells (AID 1920063). Note: nearly all actives have a fitted effect of over 35% in size. The procedure, abridged: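 Compounds dissolved in DMSO are pin-transferred onto dye-loaded GnRHR-HEK293 cells, which were seeded 18 h before at 37 C/5% CO2. Calcium signal is read as fluorescence intensity at 1 s intervals for 3 min.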
A general note: Calcium assays in cells follow changes in intracellular calcium, usually with a dye or a luminescent sensor.

In experiment [2] the target is KiSS-1 receptor (Homo sapiens) (UniProt Q969F8). Nature of the experiment: Human kisspeptin (KISS1R) small molecule agonists, calcium flux assay in KISS1R-HEK293 cells (AID 1920064; active = well fitted activation curve with a large enough effect in the repeat runs). The method in brief:
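Cell line: HEK293, stable human KISS1R. Dye loading 1 h at 37 C after 18 h culture. Read: kinetic fluorescence, 480/540 nm, 3 min at 1 s intervals.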

Experiment [3] is described as follows: G protein-coupled receptor (GPCR) small molecule agonists, calcium flux assay: HEK293 wild type cell line counter screen (AID 1920065). The procedure, abridged:
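Tox21 10K compounds, 15 concentrations each in triplicate, pin-transferred in DMSO onto dye-loaded cells; kinetic read at 480/540 nm for 3 min, 1 s intervals.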

A short description of experiment [4]: p53 small molecule agonists, cell-based qHTS assay with rat liver microsomes (AID 1963578). The method in brief: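 p53RE-bla cells, 4,000/well, pre-incubated 5 h, then given compounds plus rat liver microsomes (0.5 mg/mL final) and NADPH (0.5 mg/mL final). Incubation 16 h at 37 C; beta-lactamase reporter read by LiveBLAzer fluorescence after 2 h at room temperature.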
In general terms: Quantitative high-throughput screening tests each substance at several concentrations.

The nature of experiment [5]: p53 small molecule agonists, cell-based qHTS assay with rat liver microsomes: qHTS cell viability counter screen (AID 1963580). Note: nearly all actives have a fitted effect of over 45% in size. The procedure, abridged: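 Cytotoxicity counter screen: intracellular ATP read by CellTiter-Glo luminescence in the p53 reporter wells. HCT-116 p53RE-bla cells were treated for 16 h at 37 C alongside rat liver microsomes and NADPH, each 0.5 mg/mL final.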

Experiment [6] can be described thus: p53 small molecule agonists, cell-based qHTS assay (AID 1963582; active = well fitted activation curve with a large enough effect in the signal ratio in the repeat runs, not every such curve was filed as active; the % refers to the signal ratio). The procedure, abridged: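 16 h compound exposure (37 C) of p53 response element–bla cells, preceded by 5 h recovery at 37 C/5% CO2; read-out via LiveBLAzer B/G FRET substrate, 2 h RT, fluorescence intensity.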
Experiment [7] addresses 5-hydroxytryptamine receptor 2A (Homo sapiens) (UniProt P28223). Nature of the experiment: 5-hydroxytryptamine receptor 2A (HTR2A) small molecule antagonists, cell-based qHTS assay (AID 1963586). Note: nearly all actives have a fitted effect of over 45% in size. Note: potency is the fitted concentration of half-maximal effect. The procedure, abridged:
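CHO cells stably expressing human HTR2A were plated for 18 h at 37 C, then loaded with calcium dye for 1 h. Compounds were preincubated 5 min at room temperature before DOI (4 nM solution) was added. Kinetic fluorescence was read for 3 min.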

For experiment [8] the target is unchanged. Nature of the experiment: 5-hydroxytryptamine receptor 2A (HTR2A) small molecule agonists, cell-based qHTS assay (AID 1963587). Note: nearly all actives have a fitted effect of over 30% in size. The method in brief:
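Kinetic calcium-flux fluorescence (2 min, 1 sec intervals) after compound addition in agonist mode. HTR2A-CHO cells were cultured 18 h, then dye-loaded 1 h at 37 C.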

Experiment [9] addresses Muscarinic acetylcholine receptor M1 (Homo sapiens) (UniProt P11229). Nature of the experiment: Cholinergic receptor muscarinic 1 (CHRM1) small molecule antagonists, cell-based qHTS assay (AID 1963588). Note: nearly all actives have a fitted effect of over 40% in size. Note: potency is the fitted concentration of half-maximal effect. The method in brief:
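Compounds were tested at 15 concentrations in three independent runs. Dye-loaded CHRM1-CHO cells were exposed 5 min at room temperature before stimulation by acetylcholine added at 50nM. Intracellular calcium was read kinetically on FDSS for 3 min.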

Experiment [10] has the same target. Nature of the experiment: Cholinergic receptor muscarinic 1 (CHRM1) small molecule agonists, cell-based qHTS assay (AID 1963589). Note: nearly all actives have a fitted effect of over 35% in size. The method in brief: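 Homogeneous fluorescence calcium flux, agonist mode. Human M1-expressing CHO cells; compound dosed at 15 concentrations, three independent runs; signal sampled every 1 sec.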
A short description of experiment [11]: cAMP Responsive Elements (CRE) small molecule agonists, cell-based qHTS assay (AID 1963590). The procedure, abridged: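 HEK 293T cells stably bearing CRE-bla were plated at 2,000 cells per well and rested 18 h. Compounds, positive controls or DMSO were added for 3 h at 37 C. LiveBLAzer B/G substrate was then loaded for 2 h at room temperature.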
Experiment [12] has as its target Beta-2 adrenergic receptor (Homo sapiens) (UniProt P07550). Nature of the experiment: Adrenergic beta2 receptor (ADRB2) small molecule antagonists, cell-based qHTS assay (AID 1963592). Note: series mostly up to about 92 µM; nearly all actives have a fitted effect of over 50% in size. The procedure, abridged: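 Assay format: CHO-ADRB2 cells, 18-20hr seeding at 37C/5% CO2, then compound plus 1nM isoproterenol agonist mix for 0.5hr RT. Homogeneous time-resolved fluorescence cAMP detection after 1hr, expressed as 665/615 nm ratio.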

The target is the same in experiment [13]. Nature of the experiment: Adrenergic beta2 receptor (ADRB2) small molecule agonists, cell-based qHTS assay (AID 1963593).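 Note: CHO cells stably overexpressing human ADRB2.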 The procedure, abridged: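 CHO cells stably over-expressing ADRB2 were plated overnight at 37C, then dosed with compounds plus a stimulation mix containing 100uM IBMX and 25uM Ro-20-1724 for 0.5hr at room temperature. cAMP was measured by HTRF competition, 1hr.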

Experiment [14] deals with D(2) dopamine receptor (Homo sapiens) (UniProt P14416). Nature of the experiment: Dopamine D2 receptor (DRD2) small molecule agonists, cell-based qHTS assay (AID 1963594). Note: nearly all actives have a fitted effect of over 35% in size. The procedure, abridged:
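cAMP accumulation in DRD2-HEK293 cells measured by HTRF after 1 h detection; compounds added 10 min before NKH477 (200nM […]) forskolin-analogue stimulation, 30 min at room temperature, with Ro20-1724 present at 0.1 mM final.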

Experiment [15] shares this target. Nature of the experiment: Dopamine D2 receptor (DRD2) small molecule antagonists, cell-based qHTS assay (AID 1963595; active = well fitted inhibition curve with a large enough effect in the signal ratio in the repeat runs, with a control signal flat; the % refers to the signal ratio). The method in brief: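 HEK293 cells stably expressing DRD2 were preincubated with 0.1 mM Ro20-1724, then with compound for 10 min at room temperature. Cells were stimulated with 200 nM NKH477 plus 12 nM quinpirole for 30 min, and cAMP was read by HTRF.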

Experiment [16] can be described thus: p53 small molecule agonists, cell-based qHTS assay with human liver microsomes: qHTS cell viability counter screen (AID 1963579). Note: nearly all actives have a fitted effect of over 45% in size. The procedure, abridged: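 p53RE-bla cells, 4,000/well, dosed 5 hours after plating, with human liver microsomes (0.5 mg/mL final) plus NADPH (0.5 mg/mL final), 16 hours at 37 C. Viability read as CellTiter-Glo luminescence after 30 min at room temperature.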

A short description of experiment [17]: p53 small molecule agonists, cell-based qHTS assay with human liver microsomes (AID 1963577). The method in brief: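 p53RE-bla cells, 4,000/well, compound added after 5 h, with human liver microsomes 0.5 mg/mL and NADPH 0.5 mg/mL final; 16 h at 37 C, then LiveBLAzer 2 h RT, fluorescence.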
Experiment [18] is described as follows: cAMP Responsive Elements (CRE) small molecule antagonists, cell-based qHTS assay (AID 1963591; active = well fitted inhibition curve with a large enough effect in the signal ratio in the repeat runs, not every such curve was filed as active; the % refers to the signal ratio). The procedure, abridged: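 First, CRE-bla HEK293T cells settled 18 h at 37 C. Next, compound and 0.25 uM final NKH477 were applied for 3 h. Last, LiveBLAzer B/G substrate was loaded for 2 h at room temperature.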
Experiment [19] can be described thus: p53 small molecule agonists, cell-based qHTS assay: qHTS cell viability counter screen (AID 1963581). Note: nearly all actives have a fitted effect of over 45% in size. The procedure, abridged:
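ATP content measured by luminescence in HCT-116 p53RE-bla cells treated 16 h at 37 C, same wells as the reporter screen.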

Records with an inconclusive call do not appear. The source made the active and inactive calls. Unless noted, calls come from the whole dose curve.

5-hydroxytryptamine receptor 2A (Homo sapiens), sequence (P28223 whole entry, looked up): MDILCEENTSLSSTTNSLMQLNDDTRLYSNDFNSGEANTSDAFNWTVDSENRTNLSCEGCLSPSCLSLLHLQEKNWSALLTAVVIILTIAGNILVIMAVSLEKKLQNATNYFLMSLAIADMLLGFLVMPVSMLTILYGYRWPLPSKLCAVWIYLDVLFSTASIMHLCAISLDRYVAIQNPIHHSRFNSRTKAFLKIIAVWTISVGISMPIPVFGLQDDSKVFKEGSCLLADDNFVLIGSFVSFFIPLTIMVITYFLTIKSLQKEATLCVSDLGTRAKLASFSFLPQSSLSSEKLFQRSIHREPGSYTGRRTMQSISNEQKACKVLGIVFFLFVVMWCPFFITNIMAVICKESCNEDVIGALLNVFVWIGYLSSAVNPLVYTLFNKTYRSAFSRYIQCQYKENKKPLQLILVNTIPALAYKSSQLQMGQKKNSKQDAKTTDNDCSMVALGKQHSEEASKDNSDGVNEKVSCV
Muscarinic acetylcholine receptor M1 (Homo sapiens), sequence (P11229 whole entry, looked up): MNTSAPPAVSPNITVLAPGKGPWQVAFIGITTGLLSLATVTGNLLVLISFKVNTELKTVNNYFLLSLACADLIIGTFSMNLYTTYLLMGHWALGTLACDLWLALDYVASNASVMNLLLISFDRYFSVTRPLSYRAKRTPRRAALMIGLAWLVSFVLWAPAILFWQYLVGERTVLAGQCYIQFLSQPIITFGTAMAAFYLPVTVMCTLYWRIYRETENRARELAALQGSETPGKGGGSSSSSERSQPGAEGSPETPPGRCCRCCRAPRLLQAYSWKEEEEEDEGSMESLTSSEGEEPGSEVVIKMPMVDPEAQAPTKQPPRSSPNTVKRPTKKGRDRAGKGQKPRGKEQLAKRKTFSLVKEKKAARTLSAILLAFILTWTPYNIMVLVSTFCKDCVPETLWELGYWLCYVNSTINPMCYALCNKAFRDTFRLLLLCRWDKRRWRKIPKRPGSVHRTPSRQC
KiSS-1 receptor (Homo sapiens), sequence (Q969F8 whole entry, looked up): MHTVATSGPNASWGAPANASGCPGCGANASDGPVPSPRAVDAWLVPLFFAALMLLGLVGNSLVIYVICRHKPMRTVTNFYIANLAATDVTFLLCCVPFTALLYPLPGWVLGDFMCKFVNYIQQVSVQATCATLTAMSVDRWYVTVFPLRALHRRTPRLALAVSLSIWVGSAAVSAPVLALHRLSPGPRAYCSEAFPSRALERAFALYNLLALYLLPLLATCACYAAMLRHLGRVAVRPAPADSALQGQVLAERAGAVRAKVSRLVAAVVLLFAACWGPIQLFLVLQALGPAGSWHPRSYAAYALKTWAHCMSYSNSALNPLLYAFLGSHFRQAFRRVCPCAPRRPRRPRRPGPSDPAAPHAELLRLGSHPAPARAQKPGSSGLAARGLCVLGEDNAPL
Gonadotropin-releasing hormone receptor (Homo sapiens), sequence (P30968 whole entry, looked up): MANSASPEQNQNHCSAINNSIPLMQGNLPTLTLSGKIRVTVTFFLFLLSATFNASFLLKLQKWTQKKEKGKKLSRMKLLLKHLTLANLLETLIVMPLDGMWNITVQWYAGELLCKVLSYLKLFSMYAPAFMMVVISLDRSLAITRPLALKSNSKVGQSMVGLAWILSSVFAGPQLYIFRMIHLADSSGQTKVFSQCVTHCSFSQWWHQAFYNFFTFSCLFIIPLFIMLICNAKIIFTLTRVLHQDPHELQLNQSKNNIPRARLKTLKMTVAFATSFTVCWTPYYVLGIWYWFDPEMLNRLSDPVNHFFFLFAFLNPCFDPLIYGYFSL
Beta-2 adrenergic receptor (Homo sapiens), sequence (P07550 whole entry, looked up): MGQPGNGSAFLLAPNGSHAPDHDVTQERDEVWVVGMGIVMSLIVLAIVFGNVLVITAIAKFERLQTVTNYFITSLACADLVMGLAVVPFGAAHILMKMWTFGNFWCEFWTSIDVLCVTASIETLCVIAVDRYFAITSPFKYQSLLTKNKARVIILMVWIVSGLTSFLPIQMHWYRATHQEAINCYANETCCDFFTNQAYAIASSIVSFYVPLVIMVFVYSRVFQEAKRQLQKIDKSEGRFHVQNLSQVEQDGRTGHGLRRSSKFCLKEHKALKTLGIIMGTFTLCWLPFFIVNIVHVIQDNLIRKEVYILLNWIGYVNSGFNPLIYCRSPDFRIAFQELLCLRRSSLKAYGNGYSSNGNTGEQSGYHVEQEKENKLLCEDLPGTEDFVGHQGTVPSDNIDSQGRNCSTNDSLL
D(2) dopamine receptor (Homo sapiens), sequence (P14416 whole entry, looked up): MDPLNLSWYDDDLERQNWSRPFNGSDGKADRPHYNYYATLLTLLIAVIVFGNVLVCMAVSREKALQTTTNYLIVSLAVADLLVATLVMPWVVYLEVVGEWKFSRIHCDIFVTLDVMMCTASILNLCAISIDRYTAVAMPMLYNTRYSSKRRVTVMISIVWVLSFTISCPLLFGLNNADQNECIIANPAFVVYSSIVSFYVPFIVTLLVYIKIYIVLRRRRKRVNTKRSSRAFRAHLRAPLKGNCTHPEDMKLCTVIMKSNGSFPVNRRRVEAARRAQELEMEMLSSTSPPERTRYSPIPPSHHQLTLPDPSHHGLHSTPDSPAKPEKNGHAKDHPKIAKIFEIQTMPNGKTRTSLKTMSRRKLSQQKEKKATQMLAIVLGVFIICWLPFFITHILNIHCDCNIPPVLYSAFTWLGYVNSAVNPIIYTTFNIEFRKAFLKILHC

With `NCCCNCCCN`, the Potency result in experiment [1], in [2], in experiment [3], in experiment [4], in [5] and in [6] was “inactive” each time. In addition, the Potency entry in [7], in [8], in [10], in experiment [11], in [12] and in experiment [13] was “inactive” throughout. In addition, the Potency entry in [14] and in experiment [15] was “inactive” throughout. The Potency in [9] is 38.1 µM (active).
With `O=[N+]([O-])c1c2ccccc2cc2ccccc12`, the Potency entry in [1], in [2], in experiment [3], in experiment [4], in experiment [16] and in [5] was “inactive” in each case. For the same compound, the Potency entry in [8], in experiment [9], in [10] and in experiment [14] was “inactive” each time.
Regarding `CC(C)COP(=O)(OCC(C)C)OCC(C)C`, the Potency entry in experiment [1], in experiment [2], in experiment [3], in experiment [17], in experiment [4] and in [16] was “inactive” each time. For the same compound, the Potency entry in experiment [5], in experiment [7], in experiment [8], in [9], in [10] and in experiment [11] was “inactive” throughout. In addition, the Potency result in experiment [18], in [12] and in experiment [14] was “inactive” in each case.
Regarding `Clc1ccccc1-c1ccccc1Cl`, the Potency result in [1], in experiment [2], in experiment [3], in [17], in [4] and in [16] was “inactive” each time. The Potency entry in experiment [5], in [19], in [6], in [8], in experiment [9] and in experiment [10] was “inactive” each time. Moreover, the Potency result in [11], in experiment [18], in experiment [12], in [14] and in experiment [15] was “inactive” each time. Besides, the Potency in [7] was 47.9 µM (active).
For the compound `C[C@]12CC[C@H]3[C@@H](CCC4=CC(=O)CC[C@@H]43)[C@@H]1CC[C@@H]2OC(=O)CCC1CCCCC1`, the Potency result in experiment [1], in experiment [2], in [3], in experiment [17], in experiment [4] and in [16] was “inactive” throughout. The Potency result in experiment [5], in experiment [19], in [7], in experiment [8], in experiment [9] and in [10] was “inactive” in each case. Moreover, the Potency entry in experiment [11], in experiment [18], in [12] and in [14] was “inactive” in each case.
As to `O=C(Nc1ccccc1)Nc1cnns1`, the Potency result in [1], in experiment [2], in experiment [3], in [17], in experiment [16] and in experiment [19] was “inactive” each time. The Potency entry in [6], in [7], in experiment [8], in experiment [9], in [10] and in experiment [18] was “inactive” throughout. Besides, the Potency result in [12], in experiment [13] and in [15] was “inactive” in each case.
As for `S=C=Nc1ccccc1`, the Potency result in [1], in [2], in [3], in experiment [17], in [4] and in experiment [16] was “inactive” in each case. For the same compound, the Potency entry in experiment [5], in experiment [19], in experiment [6], in experiment [7], in [8] and in experiment [9] was “inactive” each time. In addition, the Potency entry in [10], in experiment [11], in experiment [12], in [14] and in experiment [15] was “inactive” throughout.
